Experimental data as given in PubChem BioAssay AID1565 (Sanford-Burnham Center for Chemical Genomics, 2009).
Out of some 290,000 compounds screened, about 3,200 (1.1%) were called active. No stated cut-off is given here; in the data, active means inhibition above about 60%; inactive means the rest. Only a selection was taken, and actives are over-represented in it overall.

These molecules were tested against Phosphoethanolamine/phosphocholine phosphatase (Homo sapiens) (UniProt Q8TCT1) (assay: PubChem AID 1565). Conditions: recombinant PHOSPHO1, absorbance phosphatase assay; at 13.3 µM; stronger effect = higher value.
Chain of Phosphoethanolamine/phosphocholine phosphatase (Homo sapiens) (Q8TCT1 whole entry, looked up): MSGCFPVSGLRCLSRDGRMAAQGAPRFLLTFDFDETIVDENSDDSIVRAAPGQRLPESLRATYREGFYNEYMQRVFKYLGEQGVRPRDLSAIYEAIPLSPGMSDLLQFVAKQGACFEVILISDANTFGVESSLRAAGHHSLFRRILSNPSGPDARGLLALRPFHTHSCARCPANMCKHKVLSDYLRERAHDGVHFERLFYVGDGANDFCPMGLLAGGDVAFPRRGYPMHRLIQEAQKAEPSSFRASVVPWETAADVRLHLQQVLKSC

| Compound | inhibition |
| --- | --- |
| CC(C)c1ccc(S(=O)(=O)N2CCN(C(=O)c3ccc(N4CCCC4)c([N+](=O)[O-])c3)CC2)cc1 | 14.7% (inactive) |
| CC(C)CC(CCc1ccccc1)OS(N)(=O)=O (stereo not given) | 4% (inactive) |
| COc1ccc(/C=N/NC(=O)C2CC2)c(OC)c1OC | 21.2% (inactive) |
| CN(C(=O)c1cccc([N+](=O)[O-])c1)c1ccccc1C(=O)NCc1ccccc1 | 61% (active) |
| Cc1ccc(Nc2nc(N3CCOCC3)nc(N3CCOCC3)n2)cc1Cl | 6.9% (inactive) |
| O=C(NC1CCCC1)C(=O)c1c[nH]c2ccccc12 | 62.6% (active) |
| CSCCC(NC(=O)c1ccc(=O)n(C)n1)c1nc2ccccc2[nH]1 (stereo not given) | 79.8% (active) |
| CN(C)S(=O)(=O)c1ccc(C(=O)NCC(C)(C)N2CCOCC2)cc1 | 34.7% (inactive) |
| Oc1ccc(Br)cc1/C=N/Nc1ccccn1 | 22.9% (inactive) |
| O=C(c1cc2ccccc2s1)N1CCN(c2ccccn2)CC1 | 42.8% (inactive) |
| Cc1nc2ccc(S(=O)(=O)N(C)CC(=O)NC(C)c3ccccc3)cc2s1 (stereo not given) | 64% (active) |
| COc1ccccc1C(=O)Nc1ccnn1C1CCN(Cc2cnn(C)c2)CC1 | 38.1% (inactive) |
| O=C(Nc1cccc(F)c1)N1C2CCC1CC(O)(c1cccnc1)C2 (stereo not given) | 61.5% (active) |
| Cc1ccc(S(=O)(=O)N/N=C\c2cc3c(cc2[N+](=O)[O-])OCO3)cc1 | -27.6% (inactive) |
| CCCc1ccc(OCC(=O)NNC(=S)NC(=O)c2ccco2)cc1 | 96.9% (active) |
| COc1ccc(CNC(=O)C(C)n2nc(C)c3c(C)n(-c4ccccc4)nc3c2=O)c(OC)c1 (stereo not given) | 64.7% (active) |
| COc1cccc(NCCC(=O)c2cccc([N+](=O)[O-])c2)c1 | 22.6% (inactive) |
| O=C(NNC(=S)NC(=O)c1cn(-c2ccccc2)nc1-c1ccccc1)c1ccncc1 | 80.9% (active) |
| CCCC(C)c1nnc(NC(=O)C2CC(=O)N(c3ccc(OCC)cc3)C2)s1 (stereo not given) | 36.2% (inactive) |
| O=C1NC(c2ccncc2)Nc2sc3c(c21)CCCC3 (stereo not given) | 97.6% (active) |
| O=C(C1CC1)N1N=C2CCCCC2C1(O)C(F)(F)F (stereo not given) | 60.9% (active) |
| COc1cccc(NC(=O)c2nn(C34CC5CC(CC(C5)C3)C4)cc2[N+](=O)[O-])c1 | 6.2% (inactive) |
| Cn1c(SCC(=O)N2CCCC2)nnc1-c1ccc2c(c1)OCO2 | 35% (inactive) |
| COC(=O)[C@@H](Cc1ccccc1)NC(=O)NCCc1ccccc1 | 34% (inactive) |

| Compound | inhibition |
| --- | --- |
| CCN(CC)C(=O)c1sc2nc(-c3ccccc3)ccc2c1N | 21.4% (inactive) |
| CCCn1c(C2CCCN2c2nc(-c3ccc(OC)cc3)cs2)nc2ccccc21 (stereo not given) | -1.7% (inactive) |
| O=C(CSc1nc(C2CC2)nc2ccccc12)Nc1cccc(O)c1 | 15.1% (inactive) |
| Cc1ccc(C)c(NC(=O)c2cc(-c3cc(C)cc(C)c3O)n[nH]2)c1 | 41.9% (inactive) |
| COC(=O)c1sc(=S)n(-c2ccc(Cl)cc2)c1C | -2.1% (inactive) |
| CCn1c(SCC(=O)NCC2CCCO2)nc2cc(S(=O)(=O)N3CCCCC3)ccc21 (stereo not given) | 14.5% (inactive) |
| N#Cc1ccccc1-n1c(N)c(C(=O)N2CCCC2)sc1=S | -13.6% (inactive) |
| Cc1c(NC(=O)c2coc(=O)c(Br)c2)c(=O)n(-c2ccccc2)n1C | -69.6% (inactive) |
| CCn1c(SCC(=O)c2ccc(Cl)s2)nnc1-c1cccs1 | 31.9% (inactive) |
| CCCCNC(=O)CN1C(=O)NC(Cc2ccccc2)(Cc2ccccc2)C1=O | 35% (inactive) |
| O=S1(=O)CCOC[C@H](CC2CCCCC2)N1Cc1ccc(F)cc1 | 4% (inactive) |
| O=C(NC1CC1)c1ccc2c(c1)NC(=O)c1ccccc1S2 | 0.7% (inactive) |
| Oc1ccccc1-c1cc(-c2ccc(Cl)cc2)n[nH]1 | 19.7% (inactive) |
| COc1cccc2cc(C(=O)NCc3ccc(C)cc3)c(=N)oc12 | 37.7% (inactive) |
| Cc1onc(-c2ccccc2)c1C(=O)NNC(=S)NC(=O)c1ccc(F)cc1 | -4.5% (inactive) |
| COc1cc(/C=N/N2CCN(c3ccccc3)CC2)ccc1OC(C)=O | 13.8% (inactive) |
| Cn1c(SCc2ccc(F)cc2)nnc1-c1ccncc1 | 35.1% (inactive) |
| O=c1c2ccccc2nnn1CSc1nnnn1-c1ccccc1 | 8% (inactive) |
| COc1ccc(C(=O)NCCn2nc(C)cc2C)cc1OC1CCN(C(C)=O)CC1 | 19.2% (inactive) |
| CCCNC(=O)NC(=O)COC(=O)CC(NC(N)=O)c1ccc(Cl)cc1 (stereo not given) | -17.2% (inactive) |
| CC(=O)OCc1cc2cc(C)ccc2[nH]c1=O | -4.1% (inactive) |
| COC(=O)c1ccc(CN2CCCC(C(=O)Nc3cccc(-n4cnnn4)c3)C2)cc1 (stereo not given) | 22.6% (inactive) |
| Cc1ccc(C)c(NC(=S)NNC(=S)Nc2ccc(C(C)C)cc2)c1 | -6.1% (inactive) |
| Cc1cccc(NS(=O)(=O)c2ccc(-c3cnc(C4CC4)o3)cc2)c1 | 36.8% (inactive) |

| Compound | inhibition |
| --- | --- |
| COc1ccc(C(=O)OCC(=O)NCCCc2ccccc2)cc1OC | 17.9% (inactive) |
| CCN(CC(=O)NCc1cccs1)C(=O)c1ccccc1F | 16.3% (inactive) |
| O=C1/C(=C/c2ccc(F)cc2)SC(=S)N1CCCC(=O)N1CCCCC1CCO (stereo not given) | 38.5% (inactive) |
| COc1cccc(CNS(=O)(=O)c2cc3c(cc2C)n(C)c(=O)c(=O)n3C)c1 | -3.5% (inactive) |
| CCCCCCC(=O)Nc1nc(C)c(-c2csc(Nc3cc(Cl)ccc3OC)n2)s1 | 96.2% (active) |
| O=C(O)CSCC(=O)Nc1ccc(C(F)(F)F)cc1 | 46.4% (inactive) |
| CC(Oc1ccc2ccccc2c1)C(=O)NNC(=S)NC(=O)c1ccco1 (stereo not given) | 96.9% (active) |
| COc1ccccc1OCCOc1ccc(/C=C2\C(=N)N3N=C(C)SC3=NC2=O)cc1 | 19.1% (inactive) |
| CC1CCCCC1NC(=O)/C(C#N)=C/C=C/c1ccccc1[N+](=O)[O-] (stereo not given) | -11.2% (inactive) |
| COc1ccccc1NC(=O)CSc1nnc(C)n1CC1CCCO1 (stereo not given) | 2.5% (inactive) |
| Oc1c(C(c2ccco2)N2CCC3(CC2)OCCO3)sc2ncnn12 (stereo not given) | 95.9% (active) |
| Cn1c(=O)c2c(nc(NCCNC(=O)c3ccco3)n2Cc2ccccc2F)n(C)c1=O | 26.1% (inactive) |
| CCOC(=O)C1=C(C)Nc2sc(C(=O)c3ccc(Br)cc3)c(N)c2C1c1ccc(C(=O)OC)cc1 (stereo not given) | 38.2% (inactive) |
| O=C(NCCN1CCCC(O)C1)c1cc(COc2c(F)cccc2F)on1 (stereo not given) | 54.7% (inactive) |
| CC(C)CCOc1ccc(C(=O)C[N+]2(C)CCOCC2)cc1 | 90.6% (active) |
| CCOC(=O)c1ccc(NC(=O)CSc2nnc(COc3ccccc3OC)n2C)cc1 | 6.3% (inactive) |
| COc1cc(Cl)c(C)cc1NC(=O)CSc1nnc(-c2cccnc2)n1Cc1ccco1 | 28.9% (inactive) |
| O=C(NNS(=O)(=O)c1ccc([N+](=O)[O-])cc1)C1CCCCC1 | 61% (active) |
| CCC(C)c1ccccc1NC(=O)CN(C)CC(=O)Nc1ccccc1SC (stereo not given) | 7% (inactive) |
| CCCc1c(C(=O)Nc2ccc(F)cc2)cnn1-c1ccccc1 | 41.2% (inactive) |
| CCCNC(=O)C(=O)Nc1cc2c3c(c1)CCC(=O)N3CCC2 | 54.7% (inactive) |
| Cc1nnc(SCC(N)=O)n1CC1CCCO1 (stereo not given) | 14.5% (inactive) |
| Cc1c(Cl)cnc(NC(=O)COC(=O)c2ccc(S(=O)(=O)NCc3ccco3)cc2)c1Cl | -11.7% (inactive) |
| O=c1/c(=C/c2ccc(CNS(=O)(=O)c3ccccc3)o2)sc2n1CCN=2 | 97.8% (active) |

| Compound | inhibition |
| --- | --- |
| NS(=O)(=O)c1ccc(CCNC(=S)Nc2ccc(S(N)(=O)=O)cc2)cc1 | 78.5% (active) |
| Cc1ccc(OCc2cc(C(=O)N(C)CCn3ccnc3C)no2)cc1C | 25% (inactive) |
| O=C(CSc1nnc2c(n1)[nH]c1ccccc12)NC1CCCCC1 | 3.6% (inactive) |
| Cc1cc(C)c(OCC(=O)N/N=C/c2ccco2)c(C)c1 | -1.4% (inactive) |
| COc1ccc2c(c1)c1nc3n(c(=O)c1n2CC(=O)Nc1ccccc1)CCS3 | -27.3% (inactive) |
| Cc1cccc(CNS(=O)(=O)c2ccc(-c3cnc(C4CC4)o3)cc2)c1 | 32.9% (inactive) |
| Cc1cc(C)nc(NC(=O)C(C)N2C(=O)c3ccccc3C2=O)n1 (stereo not given) | -12.8% (inactive) |
| COc1ccc(N(CC(=O)N2CCOCC2)S(=O)(=O)c2ccccc2)cc1Cl | 12.6% (inactive) |
| Cc1[nH]c(C)c(S(=O)(=O)N2CCN(c3cccc(C(F)(F)F)c3)CC2)c1C(=O)N1CCCC1 | 12.1% (inactive) |
| CCCSc1nc2sc3c(c2c(=O)n1-c1ccc(OC)cc1)CCN(C)C3 | 31.6% (inactive) |
| CC1CCCC(NC(=O)CSc2nccn2C)C1C (stereo not given) | 92.3% (active) |
| COc1ccc(S(=O)(=O)NNC(=O)Nc2ccc(C)cc2)c(OC)c1 | 21.8% (inactive) |
| S=C(c1ccccc1)N1CCCC1 | 29% (inactive) |
| COc1ccc(N(Cc2cc3cc(OC)ccc3[nH]c2=O)S(C)(=O)=O)cc1 | -2.4% (inactive) |
| CCOC(=O)c1sc(=S)n2c1[nH]c(=O)c1ccc(C(=O)OC)cc12 | 98.7% (active) |
| COCCCn1c(SCC(=O)Nc2ccccc2)nnc1-c1ccncc1 | -12.8% (inactive) |
| Cc1cc(C)n2nc(CNS(=O)(=O)c3c(F)c(F)c(F)c(F)c3F)nc2n1 | 64.9% (active) |
| CC(C)C(=O)NCc1cc(-c2ccc(Cl)cc2)no1 | 32.2% (inactive) |
| C/C(=N\N(C)C)c1ccc(OCCOc2ccc([N+](=O)[O-])cc2)cc1 | 23.7% (inactive) |
| COc1cccc(C(=O)Nc2nnc(S(=O)(=O)N(C)c3ccccc3)s2)c1 | 41.2% (inactive) |
| O=C(NNS(=O)(=O)c1ccc(F)cc1)C1CCCCC1 | 18.4% (inactive) |
| CC(C)C[C@@H](N)c1nnc(SCC(=O)c2ccc(Cl)cc2)o1 | 81.6% (active) |
| CN(CC(=O)Nc1ccccc1C(F)(F)F)C(=O)Cc1ccccc1F | 18.7% (inactive) |
